# Screening results deposited in PubChem BioAssay by National Center for Advancing Translational Sciences (NCATS).
# In the library only some 7.9% were active in any assay of this set; here they are far more common.
# HT1080 IDH1KD tx – HT-1080 IDH1 knockdown cell toxicity (counter line) | Potency, µM (series often up to 46.1 µM), for inactives: top-dose activity, negative = toxicity, most hits filed as cytotoxic | AID 686971 | 2% of 360,000 active | HT-1080 IDH1 knockdown viability, ATP luminescence, 48 h;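 note: 0% = DMSO wells and -100% = cell-free medium wells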
#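 IDH1KD HT-1080 cells, 750/well, RPMI + 5% FBS; compound pinned after 2 h settling; 48 h, 37 °C; CellTiter-Glo luminescence; % activity normalised to DMSO and no-cell wells; curves fitted, classed by r2 and efficacy.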
# KB-3-1 cytotox – kills parental KB-3-1 adenocarcinoma cells | KB-3-1 viability, CellTiter-Glo ATP luminescence, 72 h | Potency, µM (top dose mostly 46.1 µM), usual class: cytotoxic | 1.4% of 400,000 active; note: % is set by controls: 0 for no effect and ±100 for the full control effect; nearly all actives have a fitted effect of over 60% in size
#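 KB-3-1 cells, DMEM (no phenol red) + 10% FBS; compound by pin transfer, 72 h, 37 °C. Readout: CellTiter-Glo luminescence after 10 min. Data normalized, curve-fitted.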
# HT1080-NT tox – kills 2HG-producing HT-1080-NT fibrosarcoma cells. HT-1080-NT fibrosarcoma viability, CellTiter-Glo ATP luminescence, 48 h. Potency, µM (titrated, usually from 46.1 µM), without a hit: at the top dose activity, negative = less viability, usual class: cytotoxic. 1.6% of 360,000 active;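 note: NT is the 2HG producing partner of a matched IDH1 knockdown line; 0% = DMSO-treated cells and -100% = media-only wells without cells; nearly all actives have a fitted effect of over 55% in size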
#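 Read-out is CellTiter-Glo luminescence after 10 minutes at room temperature, following 48 hours' compound treatment of HT-1080-NT cells (750 cells/well, RPMI, 5% FBS, 37 degrees C).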
# KB-V1 MDR tox – KB-V1 MDR subline cytotoxicity; 3.4% of 400,000 active; Potency, µM (titrated, usually from 46.1 µM), actives largely listed as cytotoxic; KB-V1 MDR cells viability, CellTiter-Glo, 72 h; note: % is set by controls: 0 for no effect and ±100 for the full control effect; nearly all actives have a fitted effect of over 60% in size
#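 Cytotoxicity toward P-gp-expressing KB-V1 cells was determined as loss of CellTiter-Glo luminescence after 72 h at 37 degrees C. Compounds were tested in quantitative HTS format across a concentration range, with curves fitted to normalized data.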
# MCF10A rereplic – inducers of DNA re-replication in MCF 10A breast cells; 2.9% of 350,000 active; Potency, µM (doses to about 46.1 µM), inactives show top-dose activity, positive = re-replication, most hits filed as activators; MCF 10A DNA re-replication, Hoechst nuclear intensity, 48 h; note: % of control where 0% means no effect; nearly all actives have a fitted effect of over 50% in size
# SW480 rereplic – inducers of DNA re-replication in SW480 colon cancer cells. SW480 DNA re-replication, Hoechst DNA content imaging, 48 h. Potency, µM (doses to about 46.1 µM), inactives show at the top dose re-replication activation, actives largely listed as activators. 1.8% of 340,000 active. AID 624297; note: % of control where 0% means no effect; nearly all actives have a fitted effect of over 55% in size
#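 Image-based DNA-content assay: after two days of treatment, nuclei were labelled with the DNA dye Hoechst and imaged, and hits were compounds raising the count of nuclei showing high fluorescence intensity.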
# * hit, by the source's call; i = inactive; ? = inconclusive; nt = no result given; ! = not confirmed by another sample; [ ] = dose if it differs, or a comment. Calls come from the whole dose curve; as a rule, active = well fitted curve in the direction sought with a large enough effect; inconclusive = small, poorly fitted or top-dose-only effect, or another doubt; inactive = no such curve, though single readings can be large; an effect the other way counts as inactive or inconclusive. Potency is the fitted concentration of half-maximal effect.
SMILES,HT1080 IDH1KD tx,KB-3-1 cytotox,HT1080-NT tox,KB-V1 MDR tox,MCF10A rereplic,SW480 rereplic
Cc1ccc(S(=O)(=O)N2CCCCC2)cc1C(=O)N(C)CC(=O)Nc1ccc(Cl)c(C(F)(F)F)c1,3%,?,10%,?,23µM*,?
Cc1cc(C)cc(NS(=O)(=O)c2ccc3c(c2)CCCN3C(=O)C2CCC2)c1,nt,?,nt,i,nt,nt
Cc1cc(NC(=O)Nc2ccc(Cl)cc2)no1,1%,i,-8%,i,-14%,18%
CCOc1ccc(C(=O)Nc2nnc(C3=COCCO3)o2)cc1,-12%,0.0012µM*,-1%,?,11%,1%
O=C(Nc1ccccc1)c1cccc2c(=O)c3c([nH]c12)CCCC3,nt,i,nt,i,nt,nt
COc1cc(NC(=S)NC(=O)C(C)C)ccc1NC(=O)c1cc2ccccc2o1,8%,i,5%,i,8.2µM*,?
O=C1c2cccc3c([N+](=O)[O-])ccc(c23)C(=O)N1c1nccs1,2.2µM*,?,8.9µM*,?,7.3µM*,7.3µM*
CC(=O)Nc1cccc(NC(=O)c2cc(-c3cccnc3)nc3ccc(Br)cc23)c1,?,i,?,i,12µM*,?
O=C(N/N=C/c1cc(Cl)cc(Cl)c1O)c1ccncc1,3.7µM*,?,?,?,?,?
O=C(NNC1=C(C(=O)C(F)(F)F)CCC1)c1ccc(Br)cc1,10µM*,i,?,i,?,9.2µM*
NC(=O)c1ccc(N=Cc2ccc([N+](=O)[O-])s2)cc1,2%,?,?,?,15µM*,3.3µM*
COc1ccc(CNC(=O)Cc2ccc(NC(=O)C3=C(C)OCCS3)cc2)cc1,5.8µM*,1µM*,?,15µM*,8.2µM*,?
COC(=O)Cn1c(=O)c2c(n(Cc3ccccc3)c1=O)N/C(=C/c1ccc(Br)cc1)C2=O,-13%,?,-4%,?,4.6µM*,?
CCN(CC)CCn1c(=N)n(CCOc2ccccc2)c2ccccc21,10µM*,?,11µM*,i,24%,11µM*
O=C(Nc1ccccc1Cc1ccccc1)c1ccccc1NS(=O)(=O)c1ccc(Cl)s1,?,?,16µM*,2.6µM*,9.2µM*,?
COC(=O)[C@@]12C[C@@H](CC(=O)NCCCN3CCCC3=O)C(=O)N(CCc3ccc(OC)c(OC)c3)C1=CCC(C)(C)C2,4%,i,-6%,i,nt,nt
Cc1cccc(NC(=O)C(C)OC(=O)CNC(=O)C2CCCCC2)c1 (stereo not given),-1%,i,12%,i,nt,nt
CCn1c(C(=O)NCc2ccccn2)cc2sccc21,3%,i,19%,15µM*,10%,-6%
CCn1c(SCC(=O)c2cccs2)nnc1-c1cccs1,-5%,i,2%,i,-20%,?
CCOC(=O)Cn1c(-c2ccccc2)nc2ccccc2c1=O,6%,i,2%,i,?,-7%
COc1ccc(N2CCN(C(=O)CCc3c[nH]c4ccccc34)CC2)cc1,5%,i,-1%,i,1%,9%
Cc1ccc(N=C2CCCCCN2C)c(C#N)c1,0%,i,-7%,i,1%,-9%
CC1(C)Cc2c(c(N3CCCC3)nc3sc(C(=O)Nc4ccccc4)c(N)c23)CO1,-3%,i,-13%,i,2.9µM*,?
O=S1(=O)N[C@H](Cc2ccccc2)COc2cc(N3CCN(Cc4ccccc4F)CC3)ccc21,-3%,i,6%,i,nt,nt
C[C@@H]1ON(C)[C@H]2C[C@H]3c4[nH]c5ccccc5c4CCN3C(=O)[C@@H]12,2%,i,6%,i,nt,nt
SMILES,HT1080 IDH1KD tx,KB-3-1 cytotox,HT1080-NT tox,KB-V1 MDR tox,MCF10A rereplic,SW480 rereplic
COc1ccc(OC)c(/C=N/Nc2nncn2/N=C/c2cc(OC)ccc2OC)c1,15µM*,21µM*,?,?,23µM*,?
CCC1(O)CCCC2C3CCC4CC(=O)CCC4(C)C3C(=O)CC21C (stereo not given),-3%,i,0%,i,7%,-9%
O=C(N/N=C/c1cc(Br)cc(Br)c1O)c1cccc(N2CCCC2=O)c1,-22%,?,-12%,i,?,8.2µM*
O=C(NC(=S)Nc1ccc(N2CCOCC2)cc1)c1ccc2c(c1)OCCO2,-19%,i,-14%,?,14%,?
C=CCn1c(=NC(=O)c2ccc(S(=O)(=O)N3CCCc4ccccc43)cc2)sc2cc(S(N)(=O)=O)ccc21,-11%,i,-2%,i,28%,4%
COCCNC(=O)CCn1c(=O)c2cc(OC)c(OC)cc2n(CC(=O)Nc2ccc(Cl)cc2F)c1=O,nt,i,nt,i,nt,nt
Cc1cc(N2CCN(c3cccc(C(F)(F)F)c3)CC2)n2nc(-c3ccccc3C)nc2n1,nt,i,nt,i,nt,nt
COc1cc(NS(=O)(=O)c2c(C(=O)N3CCCCC3)c(C)n(C)c2C)cc(OC)c1OC,nt,i,nt,i,nt,nt
CCCN1C(=O)/C(=C\c2ccncc2)SC1=Nc1ccccc1,-13%,i,-11%,?,?,-9%
Cc1ccc(C)c(N2CCN(c3nc4ccccc4n4c(C)nnc34)CC2)c1,nt,i,nt,?,nt,nt
COc1ccc(-c2csc3ncnc(N4CCN(c5ccccc5[N+](=O)[O-])CC4)c23)cc1,-29%,nt,-23%,nt,16µM*,?
Clc1nnc2ccc(-c3ccccc3)nn12,17%,23µM*,17%,16µM*,27%,1%
Nc1[nH]c(C(=O)c2ccccc2)c(-c2ccc([N+](=O)[O-])cc2)c1C(=O)NCCc1c[nH]c2ccccc12,?,?,?,23µM*,nt,nt
CCOC(=O)c1nc(Nc2ccc(C)cc2)c2ccccc2n1,-21%,i,-21%,?,1%,?
O=C(C[n+]1ccccc1Cl)c1ccc(Br)cc1,nt,i,nt,i,nt,nt
Cc1ccccc1CN1Cc2cccc3c2[C@H](C=CC3)CC1=O,nt,i,nt,?,nt,nt
O=C1CC(Sc2nnc(-c3ccccc3O)o2)C(=O)N1c1ccccc1 (stereo not given),4.5µM*,i,?,i,-6%,-6%
CC(=O)N1CCc2c(sc3c2c(=O)n(CCc2ccccc2)c(=O)n3Cc2ccc(Cl)cc2)C1,nt,21µM*,nt,?,nt,nt
COC(=O)c1sc(NC(=O)c2ccc([N+](=O)[O-])o2)c(C#N)c1C,-3%,?,0%,i,2.9µM*,3.3µM*
CCOC(=O)Cc1nnc2c(Nc3ccc(Cl)cc3)nc3nonc3n12,9.2µM*,?,?,?,13µM*,10%
COCCCNC(=O)C(C#N)c1nc2ccccc2nc1N1CCCC1 (stereo not given),10%,i,5%,i,4%,-1%[9.22 µM]
